Screens from PubChem.
In the library only some 7.5% were active in any assay of this set; here they are far more common.
Vaccinia mCherry: qHTS for Stage-Specific Inhibitors of Vaccinia Orthopoxvirus: mCherry Reporter Primary qHTS; Vaccinia virus mCherry reporter infection, fluorescence; Potency, µM (titrated, usually from 36.5 µM), inactives show at the top dose activity change, negative = inhibition, actives largely listed as inhibitors; 310,000 tested, 0.63% active; calls by dose curve; tested in A549 cells; note: potency is the fitted concentration of half-maximal effect; nearly all actives have a fitted effect of over 35% in size
HCMV antiviral: qHTS Assay for inhibitors of the human cytomegalovirus (HCMV). HFF cells, HCMV-luciferase reporter, 72 h; active compounds read low. 410,000 tested, 4.5% active. activity change, negative = inhibition, % at 57.5 µM; in the data active = activity change below about -60%; inconclusive = no clear call, values can overlap the other calls; inactive = above about -39%
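Steps: HFFs plated, 16 h 37C; compounds added; HCMV-luciferase added to MOI 1 PFU/cell; 72 h 37C; OneGlo reagent, 5 min room temperature; luminescence read, normalized to controls.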
Vaccinia Venus: qHTS for Stage-Specific Inhibitors of Vaccinia Orthopoxvirus: Venus Reporter Primary qHTS; Potency, µM (highest dose often 36.5 µM), inactives show at the top dose activity change, negative = inhibition, actives largely listed as inhibitors; 330,000 tested, 0.46% active; Vaccinia virus Venus reporter expression, fluorescence; AID 720580, 2013; calls by dose curve; tested in A549 cells; note: potency is the fitted concentration of half-maximal effect; nearly all actives have a fitted effect of over 30% in size
FBPA Giardia inh: qHTS Assay for Inhibitors of Fructose-1,6-bisphosphate Aldolase from Giardia Lamblia. 290,000 tested, 0.71% active. A8B2U2. purified Giardia FBPA. AID 2451, 2010. Potency, µM (series often up to 59.6 µM), for inactives: at the highest dose activity, negative = inhibition, most hits filed as inhibitors; note: potency is the fitted concentration of half-maximal effect; nearly all actives have a fitted effect of over 55% in size
Target sequence (A8B2U2 whole entry, looked up): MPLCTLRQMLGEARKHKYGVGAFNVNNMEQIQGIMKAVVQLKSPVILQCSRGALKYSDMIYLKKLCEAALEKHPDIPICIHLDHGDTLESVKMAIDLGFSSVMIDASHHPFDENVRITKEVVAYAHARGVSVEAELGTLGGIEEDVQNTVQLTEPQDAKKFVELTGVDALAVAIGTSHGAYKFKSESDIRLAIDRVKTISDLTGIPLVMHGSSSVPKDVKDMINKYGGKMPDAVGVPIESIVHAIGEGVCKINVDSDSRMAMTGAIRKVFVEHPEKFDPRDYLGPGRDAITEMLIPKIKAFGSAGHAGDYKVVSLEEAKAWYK
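Giardia FBPA (40 nM reagent) was preincubated 10 min at RT with compound (up to 57.5 uM final), then substrate plus GAPDH/TPI/NAD/arsenate coupling system with diaphorase/resazurin was added; resorufin fluorescence (525/598 nm) was read after 20 min.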
HCV inhibitor: qHTS Assay for Inhibitors of Hepatitis C Virus (HCV); Huh7.5.1 HCVcc-Cre infection, luciferase reporter, 44 h; Potency, µM (doses to about 41.8 µM), inactives show top-dose activity change, negative = inhibition, actives largely listed as inhibitors; 340,000 tested, 3.4% active; AID 651820, 2012; note: potency is the fitted concentration of half-maximal effect
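Reporter virus HCVcc-Cre (~0.5 moi) infects cells exposed to compound; seeding density 1,000 cells/well with 4 h settling beforehand. Luminescence, 15 sec read, taken 44 h post-infection following a 15 min RT substrate incubation.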
FMDV inh: High Throughput Screening for Foot and Mouth Disease Virus Antivirals. FMDV antiviral cell-based qHTS. Potency, µM (titrated, usually from 57.9 µM), for the others: top-dose activity change, negative = inhibition, actives largely listed as inhibitors. 410,000 tested, 1.2% active; calls by dose curve; tested in HEK293T cells; note: read-out not given here; potency is the fitted concentration of half-maximal effect; nearly all actives have a fitted effect of over 45% in size
* marks the source's active call; other numbers are inactive results; i = inactive; ? = inconclusive; / = no result given; + = active, no number; [ ] = another dose, or the depositor's remark. Unless noted, calls come from the whole dose curve; as a rule, active = well fitted curve in the direction sought with a large enough effect; inconclusive = small, poorly fitted or top-dose-only effect, or another doubt; inactive = no such curve, though single readings can be large; an effect the other way counts as inactive or inconclusive. % is set by controls: 0 for no effect and ±100 for the full control effect.

SMILES	Vaccinia mCherry	HCMV antiviral	Vaccinia Venus	FBPA Giardia inh	HCV inhibitor	FMDV inh
COc1ccc(-c2cc(C(=O)NCCc3ccccc3)c3c(-c4ccc(Cl)cc4)[nH]nc3n2)cc1	?	-98*	?	/	/	-13%
O=[N+]([O-])c1cc(C(F)(F)F)ccc1Cl	i	-69*	-11%	/	?	-16%
CC1CN(c2ccc([N+](=O)[O-])c(NCCOc3ccccc3)c2)CCN1 (centres undefined)	?	39	11µM*	3%	10µM*	7%
COc1ccccc1NC(=O)Cn1cc(C(=O)c2ccncc2)c(=O)c2cc(C)ccc21	-23%[7.34 µM]	28	-7%[7.34 µM]	/	/	1%
O=C(Nc1ccccc1)Nc1ncc(C(F)(F)F)cc1Cl	-29%	-30	-27%	/	/	-9%
O=C(COc1ccc(Cl)cc1Cl)N/N=C/c1ccc[nH]1	/	-40	/	-4%	6.3µM*	19%
Cc1ccc(N2C(=O)c3[nH]nc(-c4ccc(Cl)cc4)c3C2c2ccc(F)cc2)cc1 (centres undefined)	?	-105*	-26%	/	/	?
Clc1ccc2c(SCC3CO3)c3ccccc3nc2c1 (centres undefined)	i	-37	?	/	?	?
N#CCCN(C(=O)COC(=O)c1cc(S(=O)(=O)N2CCOCC2)ccc1Cl)c1ccc(F)cc1	i	-71*	-11%	/	-7%[8.37 µM]	-20%
COc1ccc(C(=O)Nc2cccc(C)n2)cc1S(=O)(=O)N1CCCc2ccccc21	-23%	-72*	-16%	/	2.5µM*	-27%
CCN(CC)CCSc1nnc2c3cc(F)ccc3n(Cc3ccccc3)c2n1	-3%	-22	?	5%	?	-3%
O=C(NN=Cc1ccc(N2CCOCC2)s1)c1ccc([N+](=O)[O-])cc1	/	3	/	/	22µM*	?
CCOC(=O)c1ccc(CC(=O)c2ccc(O)c(O)c2O)o1	-9%	-3	-2%	11µM*	-20%	-11%
Cc1cccc(NC(=O)c2nc(S(C)(=O)=O)ncc2Cl)c1	-15%	-108*	-10%	/	/	25µM*
N#Cc1ccccc1OCC(=O)Nc1cccc(S(=O)(=O)N2CCCC2)c1	/	-4	/	/	?	-8%
O=C(N/N=C/c1ccc([N+](=O)[O-])s1)c1cccc(Br)c1	?	-69*	?	-7%	?	?
COc1ccc2c(c1)c1c(c(=O)n(-c3ccccc3C)c(=O)n1C)n2C	-5%	-10	5%	/	/	-12%
O=C(Nc1ccc(OCC(=O)N2CCOCC2)cc1)c1ccccc1F	21%	-27	-5%	4%	2%	-12%
Cc1oc2c(c1C(=O)O)C(=O)c1ccccc1C2=O	?	18	?	?	9%	-24%
CN(CC(=O)Nc1ccc(Cl)c(C(F)(F)F)c1)C(=O)c1cc(-c2ccncc2)nc2ccccc12	-14%	-33	-4%	/	?	28µM*
C[C@H](O)[C@@H]1C(=O)N2CCc3c([nH]c4ccccc34)[C@@H]2C[C@@H]1N(C)C(=O)NC1CCCCC1	i	19	?	/	/	-1%
CC12CCC(=O)C=C1CCC1C2C(O)CC2(C)C(c3csc(N)n3)CCC12 (centres undefined)	-10%	-22	-8%	/	?	?
COc1ccc(Cn2cccc(NC(=O)Nc3cccc(OC)c3)c2=O)cc1	/	0	/	-25%	14µM*	?
O=c1cc(C(F)(F)F)[nH]c2c(OC(F)(F)F)cccc12	i	-95*	-24%	-11%	11%	?
COc1ccc(NC(=O)CC2Nc3ccccc3NC2=O)cc1 (centres undefined)	-4%	21	-4%	/	/	15%
SMILES	Vaccinia mCherry	HCMV antiviral	Vaccinia Venus	FBPA Giardia inh	HCV inhibitor	FMDV inh
CCN(CC)S(=O)(=O)c1cccc(-c2nnc(SCC(=O)c3cc(C)n(C4CC4)c3C)o2)c1	/	-34	/	6%	-12%	-12%
CN1CCN(Cc2ccc(Sc3ccc(Cl)cc3)c([N+](=O)[O-])c2)CC1	-21%	-71*	-15%	3%	?	-26%
COc1ccc(C(=O)c2sc(Nc3cccc(OC)c3)c(C(=O)Nc3cccc(C)c3C)c2N)cc1	/	-70*	/	4%	-24%	-10%
Cc1ccc(NC(=O)CN2C(=O)C(c3ccccc3)=NC2(C)C)cc1C	-17%	39	-11%	/	/	-12%
O=C1NC(=NCc2ccccc2)NC1(c1ccccc1)c1ccccc1	-13%	-22	5%	/	?	9%
Cc1cc(C)cc(NC(=S)/N=C(\N)Nc2nc(C)c3ccccc3n2)c1	?	-79*	-19%	-5%	?	?
Cc1ccc(S(=O)c2snnc2C)cc1 (centres undefined)	?	18	?	6%	3%	-3%
CCOc1ccccc1CNC(=O)c1cccn1-c1nnc(N2CCCCC2)s1	-18%	0	1%	/	/	9%
NS(=O)(=O)c1ccc(NC(=S)NCCc2ccccc2)cc1	/	-32	/	?	24%	22%
CNS(=O)(=O)c1cc(NC(=O)c2cncn2-c2ccccc2)ccc1C	-12%	-13	1%	1%	4%	60%
O=C1C2C3C=CC(c4ccccc4)(C2C(=O)N1c1cccc(Cl)c1)C1C(=O)N(c2cccc(Cl)c2)C(=O)C31 (centres undefined)	?	-12	?	-8%	10µM*	-28%
O=C1CN(C(=O)/C=C/c2ccc(Cl)cc2)c2ccccc2N1	i	?	-20%	-19%	?	-11%
CCOc1ccc(CO[C@@H]2O[C@H](CO)[C@@H](O)[C@H](O)[C@H]2NC(C)=O)cc1OC	-11%	-26	3%	5%	-6%	12%
O=C(CN(C(=O)CCC(=O)Nc1nccs1)C1CCCC1)NCc1ccc2c(c1)OCO2	-7%	-32	-2%	0%	-20%	-1%
C/C=C/C(=O)Nc1cccc(C2=NOC3(C2)C[C@@H](C(N)=O)N(C(=O)/C(C)=C/C)C3)c1 (some centres undefined)	i	-12	-8%	-1%	-1%	-3%
COc1ccccc1-c1cc(NC(C)=O)c2ncc(-c3cccc(C(F)(F)F)c3)n2c1	0%	15	-9%	/	/	-28%
CC1C/C(=N/N2C(=O)CSC2=S)CC(C)(C)C1 (centres undefined)	/	-70*	-5%	-4%	2%	-18%
CCSc1ccccc1C(=O)N1CCN(c2ccc([N+](=O)[O-])cc2)CC1	/	-30	/	8%	10µM*	?
CC(C)C(=O)Nc1ccc(C(=O)N/N=C/c2cc(Br)cc(Br)c2O)cc1	-22%	-78*	-4%	4%	?	-13%
Cc1ccc(S(=O)(=O)N(C)CCCC(=O)Nc2ccc(F)cc2)cc1	?	4	?	1%	?	-21%
C=CS(=O)(=O)c1ccc(Oc2ccc(S(=O)(=O)C=C)cc2)cc1	7.1µM*	-102*	10µM*	7%	?	4µM*
COc1ccc(Cl)cc1NC(=O)CN(C)C(=O)c1sc2ccccc2c1Cl	/	3	/	/	13µM*	-15%
